Where “and” joins values, the source holds several entries; their conditions need not be identical. Equal entries are not always repeated. Records with an inconclusive call do not appear. Calls of active or inactive are those of the source. Calls follow the shape of the dose curve; as a rule, active = well fitted cell-killing curve with a large enough effect in the repeat runs; inconclusive = weak or mixed curves, or effect the other way; inactive = flat fitted curve, though single readings scatter. Positions of bridges follow the written chain, without caps; N, C: chain ends. Non-standard residues stand in square brackets, D forms with d. Residues, ends and D or L forms follow the SMILES beside them. *: point of attachment. Dab(CH2SO3H) = N[C@@H](CCNCS(=O)(=O)O)C(=O)O; X3 = CC[C@@H](C)CCCCC(=O)*; Orn = NCCC[C@H](N)C(=O)O; Dab = NCC[C@H](N)C(=O)O
% is scaled to controls: 0 for no effect and ±100 for the full control effect; potency is read from the fitted curve at half-maximal effect.

This experiment in a line: qHTS assay to identify small molecule that activate the aryl hydrocarbon receptor (AhR) signaling pathway - cell viability counter screen (AID 743086). Also: nearly all actives have a fitted effect of over 45% in size.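 As to viability change, negative = cytotoxic: HepG2 liver cells carrying the AhR DRE luciferase reporter.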 The following applies: HepG2-AhR-luc viability, CellTiter-Fluor, 24 h; series mostly up to 70.3 µM; viability change, negative = cytotoxic: at the top concentration. An excerpt: U.S. Tox21 Program National Center for Advancing Translational Sciences [NCATS] NIH Chemical Genomics Center [NCGC] U.S. Environmental Protection Agency [EPA] National Institutes of Environmental Health Sciences [NIEHS] National Toxicology Program [NTP] U.S. Food and Drug Administration [FDA] Tox21 Assay overview: The Aryl hydrocarbon Receptor (AhR), a member of the family of basic helix-loop-helix transcription factors, is crucial to adaptive responses to environmental changes. AhR mediates cellular responses to environmental pollutants such as aromatic hydrocarbons through induction of phase I and II enzymes but also interacts with other nuclear receptor signaling pathways A cell based HepG2-AhR-luc assay (HG2L7.5c1 cell line, developed by Dr. Michael S. Denison, University of California at Davis) was used to assess the activation of AhR. HepG2 (human hepatocellular carcinoma) cells were stably transfected with an Ah receptor-responsive firefly luciferase reporter gene plasmid containing 20 dioxin responsive elements and luciferase reporter gene. Increased luciferase activity can be used to identify the compounds that induce AhR activation. The cytotoxicity of the compounds screened against the HepG2-AhR-luc cell line was tested in parallel by measuring the cell viability using CellTiter-Fluor assay in the same wells.
Tox21 Assay Protocol Summary: 4000 cells in 5 uL/well were dispensed into white wall/solid bottom 1536-well plates using a Multidrop Combi (Thermo Fisher Scientific Inc., Waltham, MA) dispenser. After the assay plates were incubated at 37C for 5 h, 23 nL of compound or DMSO vehicle was transferred to the assay plates by a pintool station (Kalypsys, San Diego, CA). The plates were incubated at 37C for 24 hr. For cell viability measurement, 1 ul/well of CellTiter-Fluor reagent (Promega, Madison, WI) was added into the assay plates using a Flying Reagent Dispenser (FRD) (Aurora Discovery, CA),and then the assay plates were incubated at 37C for 30 min. The fluorescence intensity in the plates was measured using a ViewLux plate reader (PerkinElmer, Shelton, CT), followed by the addition of 4 uL of ONE-Glo Luciferase Assay reagent (Promega) using an FRD (Aurora Discovery). After the assay plates were incubated at room temperature for 30 min, luminescence intensity was measured using a ViewLux plate reader (Perkin Elmer).
For orientation: qHTS replaces the single test concentration by a dilution series.
Turning to `CC(C)C[C@H](NC(=O)[C@@H](COC(C)(C)C)NC(=O)[C@H](Cc1ccc(O)cc1)NC(=O)[C@H](CO)NC(=O)[C@H](Cc1c[nH]c2ccccc12)NC(=O)[C@H](Cc1cnc[nH]1)NC(=O)[C@@H]1CCC(=O)N1)C(=O)N[C@@H](CCCN=C(N)N)C(=O)N1CCC[C@H]1C(=O)NNC(N)=O`, the Potency entry is “inactive”.
Take `OCC1(CO)COC(C(Cl)(Cl)Cl)OC1`: the “viability change, negative = cytotoxic” value was -1.29% (inactive).
As for `CC[C@@H](C(=O)[C@@H](C)[C@@H](O)[C@H](C)CCc1ccc(C)c(O)c1C(=O)O)[C@H]1O[C@](CC)([C@H]2CC[C@](O)(CC)[C@H](C)O2)C[C@@H]1C`, the Potency was 29.8 µM (active).
As for `CC1=C(/C=C/C(C)=C/C=C/C(C)=C/C=C/C=C(C)/C=C/C=C(C)/C=C/C2=C(C)CCCC2(C)C)C(C)(C)CCC1`, the “viability change, negative = cytotoxic” value is 5.64% (inactive).
For `CC(C)(Oc1ccc(C2CCCc3ccccc32)cc1)C(=O)O` (stereo not given), the “viability change, negative = cytotoxic” value is 8.98% (inactive).
As for `COc1cccc(-c2ccc(/C=C\CN3CCCCCC3)cc2Cl)c1`, the “viability change, negative = cytotoxic” value is -5.15% (inactive).
With `CC(C)[C@H](NC(=O)[C@H](CC(=O)O)NC(=O)[C@H](CCCCN)NC(=O)[C@@H](N)CCCN=C(N)N)C(=O)N[C@@H](Cc1ccc(O)cc1)C(=O)O` (H-RKDVY-OH), the “viability change, negative = cytotoxic” value was 16.4% (inactive).
Turning to `O=C[C@H](O)[C@@H](O)[C@@H](O)[C@H](O)CO`, the “viability change, negative = cytotoxic” value was 2.94% (inactive).
As to `C[C@H](Cc1ccc(O)c(O)c1)[C@@H](C)Cc1ccc(O)c(O)c1`, the “viability change, negative = cytotoxic” value was -1.26% (inactive).
`CCN1\C(=C/C=C/C=C/c2sc3ccccc3[n+]2CC)Sc2ccccc21`: the Potency is 11.9 µM (active) and 23.7 µM (active).
For the molecule `CC(C)COC(=O)OCN1C(=O)CN(CCN2CC(=O)N(COC(=O)OCC(C)C)C(=O)C2)CC1=O`, the “viability change, negative = cytotoxic” value is 4.61% (inactive).
With `CC(=O)OCC1=C(C(=O)O)N2C(=O)[C@@H](NC(=O)Cc3ccccc3)[C@H]2SC1`, the “viability change, negative = cytotoxic” value was 0.785% (inactive).
Consider `O=C(O)C[C@H](O)C[C@H](O)/C=C/c1c(C2CC2)nc2ccccc2c1-c1ccc(F)cc1`, for which the “viability change, negative = cytotoxic” value is -2.46% (inactive).
Take `N=C(N)c1ccc(/C=C/c2ccc(C(=N)N)cc2O)cc1`: the “viability change, negative = cytotoxic” value is -6.41% (inactive).
Regarding `O=C1c2ccccc2CN2C(=O)c3ccccc3CN12`, the “viability change, negative = cytotoxic” value is -11.3% (inactive).
Regarding `O=C(O)[C@H]1CN(C/C=C/P(=O)(O)O)CCN1`, the “viability change, negative = cytotoxic” value was -8.57% (inactive).
In the case of `CC(O)(c1ccc(Cl)cc1)c1ccc(Cl)cc1`, the “viability change, negative = cytotoxic” value is -8.72% (inactive).
With `CC[C@H](C)C(=O)O[C@H]1CCC=C2C=C[C@H](C)[C@H](CC[C@@H]3C[C@@H](O)CC(=O)O3)[C@H]21`, the “viability change, negative = cytotoxic” value is 12.9% (inactive).
As to `C[S+](C)CCC(N)C(=O)O` (stereo not given), the “viability change, negative = cytotoxic” value is -1.53% (inactive).
Consider `COc1ccc([C@@H]2CC(=O)c3c(O)cc(O[C@@H]4O[C@H](CO[C@@H]5O[C@@H](C)[C@H](O)[C@@H](O)[C@H]5O)[C@@H](O)[C@H](O)[C@H]4O)cc3O2)cc1O`, for which the “viability change, negative = cytotoxic” value is -1.42% [at 32.5 µM] (inactive).
With `O=C(Cn1cnnn1)N[C@@H]1C(=O)N2C(C(=O)O)=C(CSc3nncs3)CS[C@H]12`, the Potency entry is “inactive”.
Regarding `O=C(O)[C@@H]1C[C@H](CP(=O)(O)O)CCN1`, the “viability change, negative = cytotoxic” value is -3.49% (inactive).
The same measure, in the same setting: with `O=C1[O][Bi][O]c2ccccc21` the figure was -0.112% (inactive).
Regarding `C[C@H]1O[C@@H](O[C@H]2CC[C@@]3(C)[C@H](CC[C@@H]4[C@@H]3C[C@@H](O)[C@]3(C)[C@@H](C5=CC(=O)OC5)CC[C@]43O)C2)C[C@H](O)[C@@H]1O[C@H]1C[C@H](O)[C@H](O[C@H]2C[C@H](O)[C@H](O[C@@H]3O[C@H](CO)[C@@H](O)[C@H](O)[C@H]3O)[C@@H](C)O2)[C@@H](C)O1`, the “viability change, negative = cytotoxic” value is -20.7% (inactive).
For `CCCCC/C=C\C=C\C(=O)OCC`, the “viability change, negative = cytotoxic” value is 0.163% [at 95 µM] (inactive).
On to `N[C@H](CO)C(=O)O`, for which the “viability change, negative = cytotoxic” value was 4.14% (inactive).
With `CCN(CC)CC#CCOC(=O)C(O)(c1ccccc1)C1CCCCC1` (stereo not given), the Potency is 18.8 µM (active).
For `CN(C)CCc1c[nH]c2ccc(Cn3cncn3)cc12`, the “viability change, negative = cytotoxic” value was -4.05% (inactive).
For the molecule `OCCCNc1ccccc1`, the “viability change, negative = cytotoxic” value was 10.4% (inactive).
As for `CCC(=O)OC(OP(=O)(CCCCc1ccccc1)CC(=O)N1C[C@H](C2CCCCC2)C[C@H]1C(=O)O)C(C)C` (stereo not given in full), the “viability change, negative = cytotoxic” value is -13.8% (inactive).
Consider `C(=C\c1ccncc1)/c1ccccc1`, for which the Potency result is “inactive”.
For `CC12CCC(C[N+](C)(CCC[N+](C)(C)C)C1)C2(C)C` (stereo not given), the “viability change, negative = cytotoxic” value is 10.8% (inactive).
For the molecule `NC(N)=NCc1cccc(I)c1`, the Potency result is “inactive”.
For the molecule `CC(C)C[C@@H]1NC(=O)[C@H](CCCN)NC(=O)[C@H](C(C)C)NC(=O)[C@@H]2CCCN2C(=O)[C@@H](Cc2ccccc2)NC(=O)[C@H](CC(C)C)NC(=O)[C@H](CCCN)NC(=O)[C@H](C(C)C)NC(=O)[C@@H]2CCCN2C(=O)[C@@H](Cc2ccccc2)NC1=O` (cyclo(V[Orn]L[dF]PV[Orn]L[dF]P)), the Potency is 18.8 µM (active).
Consider `C=C1C(=C/C=C2\CCC[C@]3(C)[C@@H]([C@H](C)CCCC(C)C)CC[C@@H]23)C[C@@H](O)C[C@@H]1O`, for which the “viability change, negative = cytotoxic” value is -4.87% (inactive).
The same measure, in the same setting: with `CO/N=C(\C(=O)N[C@@H]1C(=O)N2C(C(=O)[O-])=C(C[n+]3ccc(N)n3CCO)CS[C@H]12)c1csc(N)n1` the figure was 6.28% (inactive); with `O=P(O)(O)OP(=O)(O)OP(=O)(O)O`, 7.86% (inactive).
Same read-out and setting: with `C[C@@H]1O[C@@H](OC[C@H]2O[C@@H](Oc3c(-c4ccc(OCCO)c(OCCO)c4)oc4cc(OCCO)cc(O)c4c3=O)[C@H](O)[C@@H](O)[C@@H]2O)[C@H](O)[C@H](O)[C@H]1O` the figure was -7.41% (inactive).
Regarding `CCCCC[C@H](O)/C=C/[C@@H]1[C@@H](C/C=C\CCCC(=O)O)[C@@H](O)C[C@H]1O`, the Potency entry is “inactive”.
As to `CC[C@@H](C)CCCCC(=O)N[C@@H](CCNCS(=O)(=O)O)C(=O)N[C@H](C(=O)N[C@@H](CCNCS(=O)(=O)O)C(=O)N[C@H]1CCNC(=O)[C@H]([C@@H](C)O)NC(=O)[C@H](CCNCS(=O)(=O)O)NC(=O)[C@H](CCNCS(=O)(=O)O)NC(=O)[C@H](CC(C)C)NC(=O)[C@@H](CC(C)C)NC(=O)[C@H](CCNCS(=O)(=O)O)NC1=O)[C@@H](C)O` (X3-[Dab(CH2SO3H)]T[Dab(CH2SO3H)][Dab][Dab(CH2SO3H)][dL]L[Dab(CH2SO3H)][Dab(CH2SO3H)]T; lactam 4-C), the “viability change, negative = cytotoxic” value was 11% (inactive).

(Values after PubChem BioAssay (Tox21).)
